In PubChem BioAssay AID488933 (Broad Institute, 2010):
Results with a measured potency or affinity are listed apart. Unmarked numbers belong to inactive results.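 Rule for the calls: active = compounds lowering the cell viability signal, with fitted half-maximal dose at most ten times the top valid dose; inconclusive = flat partial drop of 30 to 70 percent, or poor fit; inactive = flat near zero, weak potency, or rising signal.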

experiment: mammalian cell toxicity, NIH-3T3 fibroblasts, dose response, cytotoxicity control for reversing antifungal drug resistance, Alamar Blue, dry powder, set 3 (AID 488933); settings: NIH-3T3 viability with fluconazole, 48 h; series mostly up to 26 µM; activity change, negative = toxicity: at the top concentration

Structure (SMILES)	activity change, negative = toxicity
CCCCC(=O)N1CCN(c2ccccn2)CC1	-1.2%
O=C(c1ccc(Cl)cc1)N1CCN(c2cnccn2)CC1	5.64%
O=C(c1ccc(Cl)cc1)N1CCN(c2nc3ccccc3o2)CC1	0.918%
O=C(c1ccc(Cl)cc1)N1CCN(c2ncccc2C(F)(F)F)CC1	1.94%
Cc1ccc(N2CCN(C(=O)c3ccc(Cl)cc3)CC2)nn1	0.652%
Cn1ccnc1N1CCN(C(=O)c2ccc(Cl)cc2)CC1	-3.06%
O=C(c1ccc(F)cc1)N1CCN(c2ccccn2)CC1	6.84%
N#Cc1ccc(C(=O)N2CCN(c3ccccn3)CC2)cc1	3.01%
c1ccc(N2CCNCC2)nc1	6.03%
N#Cc1cccnc1N1CCN(C(=O)c2ccc(Cl)cc2)CC1	-3.83%
O=C(c1ccc(Cl)cc1)N1CCN(c2cccc(C(F)(F)F)n2)CC1	4.33%
COc1cccnc1N1CCN(C(=O)c2ccc(Cl)cc2)CC1	7.07%
O=C(c1ccccc1Cl)N1CCN(c2ccccn2)CC1	6.83%
O=C(c1ccc(Cl)cc1)N1CCN(c2ncccn2)CC1	-2.51%
Cc1ccc(C(=O)N2CCN(c3ccccn3)CC2)cc1	7.48%
O=C(c1cccc(Cl)c1)N1CCN(c2ccccn2)CC1	1.16%
Cc1ccnc(N2CCN(C(=O)c3ccc(Cl)cc3)CC2)c1	-3.82%
COCCC(=O)N1CCN(c2ccccn2)CC1	2.82%
O=C(c1ccc(Cl)cc1)N1CCN(c2nc3ccccc3s2)CC1	-2.51%
Cc1cccc(N2CCN(C(=O)c3ccc(Cl)cc3)CC2)n1	-5.38%
Cc1ccc(N2CCN(C(=O)c3ccc(Cl)cc3)CC2)nc1	-4.89%
O=C(c1ccc(Cl)cc1)N1CCN(c2ccc(C(F)(F)F)cn2)CC1	-0.994%
CC(C)C(=O)N1CCN(c2ccccn2)CC1	9.72%
CC(C)C(=O)N1CCN(c2ccnc3cc(Cl)ccc23)CC1	11.1%
O=C(C1CCCCC1)N1CCN(c2ccccn2)CC1	-4.51%
COc1ccc(C(=O)N2CCN(c3ccccn3)CC2)cc1	-1.51%
O=C(c1ccc(Cl)cc1)N1CCN(c2nccs2)CC1	-5.96%
